TDP1 cell CPT: qHTS for Inhibitors of human tyrosyl-DNA phosphodiesterase 1 (TDP1): qHTS in cells in presence of CPT; chicken DT40 Tdp1-/-;hTDP1 cells + 20 nM CPT, ATP luminescence, 48 h; Potency, µM (titrated, usually from 46.2 µM), without a hit: at the highest dose activity change, negative = growth inhibition, usual class: inhibitors; actives 12% (n = 420,000); also: nearly all actives have a fitted effect of over 55% in size
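Cell growth measured by CellTiter-Glo luminescence after a minimum 48 h, 37 C compound exposure with 20 nM CPT in Tdp1-knockout DT40 cells stably expressing hTDP1, seeded 400/well; qHTS titration format.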
KAT2A inh: qHTS Assay for Inhibitors of GCN5L2 | AID 504327, 2011 | actives 0.21% (n = 390,000) | Potency, µM (doses to about 58.9 µM), without a hit: top-dose activity change, negative = inhibition, most hits filed as inhibitors | GCN5L2 HAT assay, ThioGlo1 CoA-SH fluorescence
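Preincubate 20nM GCN5L2 with compound 15 min, RT → add 50uM ThioGlo1 + 75uM H3(1-25) + 70uM acetyl-CoA → read fluorescence 0 and 20 min. Primary qHTS; fluorescent artifacts likely.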
VDR inhibitor: Inhibitors of the vitamin D receptor (VDR): qHTS. Vitamin D3 receptor (Homo sapiens), P11473. VDR-SRC2-3 peptide fluorescence polarization, 2 h. actives 0.93% (n = 400,000). Potency, µM, inactives show max response, negative = inhibition, actives largely listed as inhibitors. AID 504847, 2011
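The screen uses fluorescence polarization to detect compounds that interfere with recruitment of the SRC2-3 coactivator peptide to VDR; plates are read after 2 h at room temperature.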
DT40 TDP1 no CPT: qHTS for Inhibitors of human tyrosyl-DNA phosphodiesterase 1 (TDP1): qHTS in cells in absence of CPT; actives 15% (n = 420,000); DT40 Tdp1-/- hTDP1 cells, no CPT, ATP luminescence, 48 h; Potency, µM (titrated, usually from 46.2 µM), without a hit: top-dose activity change, negative = growth inhibition, hits mostly inhibitors; also: nearly all actives have a fitted effect of over 55% in size
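Stably hTDP1-transfected Tdp1-null chicken DT40 cells were treated with library compounds minus camptothecin and grown for at least 48 hr at 37 °C, after which cellular ATP was quantified by luminescence.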
PLK1 PBD block: qHTS for Inhibitors of PLK1-PDB (polo-like kinase 1 - polo-box domain): Primary Screen. Serine/threonine-protein kinase PLK1 (Homo sapiens), P53350. Plk1 PBD binding of FITC phosphopeptide, fluorescence polarization. Potency, µM, for the others: max response, negative = inhibition, hits mostly inhibitors. actives 2.8% (n = 360,000). AID 720504, 2013; also: series mostly up to about 57 µM; nearly all actives have a fitted effect of over 65% in size
Target sequence (P53350 whole entry, looked up, the tested form may be a part): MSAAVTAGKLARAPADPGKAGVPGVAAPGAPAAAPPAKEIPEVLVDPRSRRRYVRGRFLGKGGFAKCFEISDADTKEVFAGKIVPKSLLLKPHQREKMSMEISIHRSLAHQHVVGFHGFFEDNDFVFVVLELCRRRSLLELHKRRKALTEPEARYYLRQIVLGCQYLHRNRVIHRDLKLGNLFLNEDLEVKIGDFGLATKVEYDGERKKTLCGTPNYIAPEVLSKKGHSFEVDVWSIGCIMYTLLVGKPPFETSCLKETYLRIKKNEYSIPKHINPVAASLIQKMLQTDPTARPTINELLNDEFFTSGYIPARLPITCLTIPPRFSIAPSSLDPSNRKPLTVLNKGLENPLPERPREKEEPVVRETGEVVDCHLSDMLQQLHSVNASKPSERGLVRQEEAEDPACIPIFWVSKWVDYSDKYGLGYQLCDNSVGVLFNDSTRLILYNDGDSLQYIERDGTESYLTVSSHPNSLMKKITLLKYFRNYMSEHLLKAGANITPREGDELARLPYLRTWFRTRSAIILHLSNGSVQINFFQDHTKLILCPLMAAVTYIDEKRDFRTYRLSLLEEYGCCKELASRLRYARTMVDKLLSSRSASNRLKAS
TDP1 block: qHTS Assay for Inhibitors of Tyrosyl-DNA Phosphodiesterase (TDP1). Tyrosyl-DNA phosphodiesterase 1 (Homo sapiens), Q9NUW8. recombinant TDP1, AlphaScreen DNA substrate cleavage. Potency, µM (doses to about 130 µM), without a hit: at the top dose activity change, negative = inhibition, usual class: inhibitors. actives 0.28% (n = 350,000); also: nearly all actives have a fitted effect of over 40% in size
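Recombinant E. coli-expressed Tdp1 (1 nM) preincubated with compound 15 min at RT, then 5'-biotin/3'-phosphotyrosine-FITC DNA substrate (15 nM) added for 5 min. AlphaScreen beads (10 ug/ml) added, 10 min RT; tyrosine-FITC cleavage read as signal loss.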
The depositor's hits bear a star; u = inconclusive; x = not tested or not shown; [ ] = dose if it differs, or a comment. Hits are enriched below; roughly 18% of the tested compounds scored in any of these assays. Calls follow the shape of the dose curve; as a rule, active = well fitted curve in the direction sought with a large enough effect; inconclusive = small, poorly fitted or top-dose-only effect, or another doubt; inactive = no such curve, though single readings can be large; an effect the other way counts as inactive or inconclusive. % is scaled to controls: 0 for no effect and ±100 for the full control effect; potency is read from the fitted curve at half-maximal effect.

SMILES	TDP1 cell CPT	KAT2A inh	VDR inhibitor	DT40 TDP1 no CPT	PLK1 PBD block	TDP1 block
CC(C)(C)OC(=O)N1CCN(C(=O)c2nc[nH]c2C(=O)N2CCN(c3ccccc3)CC2)CC1	-4%	-14%	-6%	6%	-14%	1%
COc1ccc(-c2nc3cc(C)ccc3cc2CN(C(=O)c2csc(C)n2)C2CC2)cc1OC	9%[9.04 µM]	x	x	-20%	x	x
CC(=O)c1cccc(NC(=O)C2(C)Cc3c(-c4cccc(C(F)(F)F)c4)ccnc3O2)c1 (stereo not drawn)	16µM*	x	x	23µM*	1%	x
C=CC[C@@H](CC(=O)OC(C)(C)C)C(=O)OC[C@H]1CCCN1C(=O)[C@@H](CC=C)CC(=O)N(CCO)Cc1ccccc1	u	1%	-15%	u	-15%	2%
OC(COc1cccc2ccccc12)CN1CCOCC1 (stereo not drawn)	1%	x	-23%	-21%	-10%	x
CCN(c1ccccc1)S(=O)(=O)c1ccc(Cl)c(NC(=O)CNCc2ccccc2OC)c1	u	-18%	4%	u	-10%	2%
O=c1ccn(Cc2ccccc2)c2ccccc12	12µM*	-1%	0%	13µM*	-8%	0%
Cc1cc2nc(-c3cccc(NC(=O)c4cccc5ccccc45)c3)oc2cc1C	-17%	-9%	-21%	-16%	x	7%[12.3 µM]
COc1ccc(-c2c(C#N)sc(C(N)=O)c2-c2ccc(OC)cc2)cc1	u	-2%	-12%	10µM*	-5%	5%
COc1cccc(CNC(=O)c2ccc(CS(=O)(=O)Cc3ccc(C)cc3)o2)c1	1%	-3%	-10%	6%	-8%	0%
COCCc1ccc(OC[C@H](O)CNC(C)C)cc1	x	-2%	1%	x	x	-3%[21 µM]
NC(=O)CC(NC(=O)c1ccccc1)c1ccc(N2CCCCCCC2)c([N+](=O)[O-])c1 (stereo not drawn)	8.2µM*	-29%	-8%	9.2µM*	-3%	x
C[C@H](NC(=O)c1nc[nH]c1C(=O)NCc1ccc(CNC(=O)OC(C)(C)C)cc1)C(=O)OCc1ccccc1	21µM*	-13%	-18%	16µM*	3%	3%
CCn1c(SCC(=O)Nc2oc(-c3ccccc3)c(-c3ccccc3)c2C#N)nnc1-c1cc(OC)cc(OC)c1	-28%	-8%	-3%	u	-7%	8%
CCC(C)Sc1ccc(-c2nc3ccc(C)cn3c2NCc2ccccc2)cc1OC (stereo not drawn)	21µM*	-27%	2%	16µM*	0%	1%
Cc1noc(C)c1COC(=O)c1ccccc1Sc1ccccc1C#N	26µM*	-12%	14%	u	-9%	1%
CCOc1ccc(NC(=O)CC2C(=O)N(c3ccccc3)C(=O)N2CCc2ccc(OC)cc2)cc1 (stereo not drawn)	u	-3%	-12%	u	x	1%
CC1CCC(C(C)C)C(OC(=O)Cn2c(-c3ccc(F)cc3)[n+](C)c3ccccc32)C1 (stereo not drawn)	2.3µM*	1%	-15%	2.3µM*	-9%	-1%
O=C(O)CCN1c2ccccc2Sc2ccccc21	-2%	1%	-16%	-15%	0%	3%
O=C(CSc1nnc(-c2cccnc2)s1)Nc1ccnc2ccccc12	1.2µM*	1%	-21%	0.52µM*	-4%	5%
CCCCN(CCCC)S(=O)(=O)c1ccc(C(=O)Nc2nnc(COC)o2)cc1	18µM*	u	17%	16µM*	-6%	12%
CCOC(=O)N1CCN(C(=O)C[C@@H]2C[C@@]3(C(=O)OC)CCCCC=C3N(Cc3cccc4ccccc34)C2=O)CC1	u	x	x	21µM*	-8%	x
COc1cccc(Cn2nnc(C(=O)Nc3cc(Cl)ccc3OC)c2N)c1	23µM*	-13%	-12%	16µM*	-11%	5%
Nc1nc2n(n1)C(c1cccs1)CC(c1ccccc1)N2 (stereo not drawn)	-2%	0%	8%	-2%	-7%	2%
CCC(C(=O)NCc1ccccc1OC)n1nc(C)n2c(cc3occc32)c1=O (stereo not drawn)	u	-4%	0%	-45%	-2%	3%
SMILES	TDP1 cell CPT	KAT2A inh	VDR inhibitor	DT40 TDP1 no CPT	PLK1 PBD block	TDP1 block
COc1ccc(C(=O)C(=O)c2ccc(OCCO)cc2)cc1	-18%	-1%	19%	-16%	-6%	1%
O=c1[nH]c(/C=C/c2ccccn2)nc2ccccc12	u	-2%	-8%	u	-7%	x
CCN(CC)c1cc(C)c2cc(NC(=O)/C=C/c3ccc(C)cc3)ccc2n1	5.8µM*	3%	-15%	5.2µM*	x	3%
CCCN(C(=O)COC(=O)CNC(=O)c1ccc2ccccc2c1)c1c(N)n(Cc2ccccc2)c(=O)[nH]c1=O	20%	1%	-16%	-7%	-8%	1%[0.505 µM]
Cn1cc(/C=C/c2cc[n+](C)cc2)c2cc(Cl)ccc21	0.65µM*	-20%	-17%	0.73µM*	40%	x
CCCC(=O)Nc1ccc2nn(-c3ccc(CC)cc3)nc2c1	u	-5%	10%	u	x	x
Cc1ccc(C(=O)OCn2ncc(Cl)c(Cl)c2=O)cc1	1.8µM*	2%	u	2.6µM*	u	-4%
O=C(CSc1ccc(S(=O)(=O)N2CCOCC2)cn1)Nc1ccc(F)c(F)c1	16µM*	-5%	-14%	16µM*	-10%	1%[56.1 µM]
C/C(=N\NC(=O)c1ccc(Br)cc1)C1C(=O)c2ccccc2C1=O	u	-5%	-12%	-27%	u	8%
Cc1cccc2sc(NNC(=O)C3=COCCO3)nc12	13µM*	-1%	4%	u	-6%	-6%
C[n+]1c(/C=C/c2ccnc3ccccc23)cc(/C=C/c2ccnc3ccccc23)c2ccccc21	5µM*	x	x	2.5µM*	x	x
CCCn1c(C)cc(C(=O)CN2C(=O)c3ccccc3S2(=O)=O)c1C	u	x	x	9.2µM*	2%	x
CC(C)(C)c1ccc(OCCC(=O)OCC(=O)NC2CCCCC2)cc1	-1%	3%	4%	-7%	-3%	x
O=C(COc1ccc([N+](=O)[O-])cc1)NNC(=O)c1cccs1	-1%	-5%	-7%	-15%	-9%	1%
Cn1c(-n2cccc2)c(-c2c(-c3ccccc3)[nH]c3c2c(=O)[nH]c(=O)n3C)c(=O)[nH]c1=O	u	-17%	4%	u	x	u
COc1ccc(NC(=O)c2cc3n(n2)C(C(F)(F)F)CC(c2ccco2)N3)cc1 (stereo not drawn)	-22%	2%	-1%	u	-9%	2%
